Experimental data taken from PubChem BioAssay (Tox21).
Results filed as inconclusive are left out. Where a call stands in place of a potency, no number is given. Active and inactive are the calls of the source. The call rests on the fitted dose curve.

Experiment: qHTS assay to identify small molecule antagonists of the estrogen receptor alpha (ER-alpha) signaling pathway using the BG1 cell line (AID 743080);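 further: BG1 cells stimulated with 17beta-estradiol alongside compound; nearly all actives have a fitted effect of over 25% in size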
Conditions: BG1Luc4E2 ERE-luciferase antagonist mode, luminescence; series mostly up to 70.3 µM
Method in brief: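 Seeding, 24 h rest, compound transfer from DMSO, 17beta-estradiol addition, 21.5 h incubation, CellTiter-Fluor (30 min, 37 C), then ONE-Glo (30 min, room temperature): this sequence was run on BG1-Luc-4E2 reporter cells.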
Potency means the concentration at half of the fitted maximal effect.

Compound | Potency
Oc1cc(Cl)cc(Cl)c1Cl | inactive
CCCCCC(C)OC(=O)COc1ccc(Cl)c2cccnc12 (stereo unspecified) | inactive
Cc1cc(C(C)(C)C)cc(C)c1CC1=NCCN1 | inactive
Cc1ccc(N/N=c2\c(=O)cc/c(=N\Nc3ccc(S(=O)(=O)O)cc3)c2=O)c(C)c1 | inactive
O=C(c1ccc(O)c(O)c1)c1ccc(O)cc1O | inactive
CCOc1ccc2ccccc2c1C(=O)N[C@@H]1C(=O)N2[C@@H]1SC(C)(C)[C@@H]2C(=O)O | inactive
C[C@H]1NCc2cc(-c3ccc4c(=O)c(C(=O)O)cn(C5CC5)c4c3OC(F)F)ccc21 | inactive
CN1CCCCC1CCN1c2ccccc2Sc2ccc(S(C)=O)cc21 (stereo unspecified) | inactive
Nc1cc(Cl)c(O)c(Cl)c1 | inactive
O=c1c(O)c(-c2ccc(O)cc2O)oc2cc(O)cc(O)c12 | inactive
Cl[Si](Cl)(c1ccccc1)c1ccccc1 | inactive
CC(C)(C)c1ccc(C(O)CCCN2CCC(C(O)(c3ccccc3)c3ccccc3)CC2)cc1 (stereo unspecified) | inactive
NC(=S)NC(N)=S | inactive
CCCCC/C=C\C/C=C\CCCCCCCC(=O)O | inactive
Cc1cc(C(C)(C)C)c(O)c(C)c1Cn1c(=O)n(Cc2c(C)cc(C(C)(C)C)c(O)c2C)c(=O)n(Cc2c(C)cc(C(C)(C)C)c(O)c2C)c1=O | inactive
CCCCCCCCCCCCCC[N+](C)(C)Cc1ccccc1 | 26.6 µM (active)
